Entries with a potency or affinity are not part of this list. Records with an inconclusive call do not appear.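 Rule for the calls: active = falling signal with fitted half-maximal potency no higher than twice the top valid tested dose; inconclusive = poor fit quality, or flat fit spanning -70% to -30%; inactive = potency over limit, rising signal, or flat fit inside 30%.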
Assay: Cryptococcus neoformans growth inhibition, dose response, Alamar Blue, cherry-picks (AID 686998)
Conditions: 24 h; series mostly up to 35 µM; activity change, negative = inhibition: at the top concentration

Activity change, negative = inhibition, inactive:
C[C@H](CO)N1C[C@H](C)[C@@H](CN(C)C(=O)c2ccncc2)OCCCC[C@H](C)Oc2ccc(NC(=O)Cc3ccccc3)cc2C1=O 11.1%
Cc1noc(C)c1S(=O)(=O)Nc1ccc2c(c1)C(=O)N([C@@H](C)CO)C[C@@H](C)[C@@H](CN(C)Cc1ccccc1)OCCCC[C@H](C)O2 20.1%
Cc1cccc(C)c1NC(=O)CN(C)C(=O)C1CC1C (stereo unspecified) 22.4%
S=C(Nc1ccc(Cl)cc1Cl)Nc1ccccc1Oc1ccccc1 -28.9%
CC(C)NC(=O)Nc1ccc2c(c1)C(=O)N([C@@H](C)CO)C[C@H](C)[C@@H](CN(C)S(=O)(=O)c1cccs1)OCCCC[C@H](C)O2 -46.4%
CNC[C@@H]1OCCCC[C@@H](C)Oc2ccc(NS(=O)(=O)c3ccc(Cl)cc3)cc2C(=O)N([C@H](C)CO)C[C@H]1C -30.5%
Cc1noc(C)c1S(=O)(=O)Nc1ccc2c(c1)CC(=O)N([C@H](C)CO)C[C@H](C)[C@H](CN(C)S(=O)(=O)c1cccs1)O2 16.8%
CC(C)NC(=O)N(C)C[C@H]1OCCCC[C@H](C)Oc2ccc(NC(=O)c3ccccc3)cc2C(=O)N([C@@H](C)CO)C[C@@H]1C -10.7%
Cc1cccc(-c2ccc([C@H]3[C@H](CO)N4CCCCN(C(=O)c5ccc6c(c5)OCO6)C[C@@H]34)cc2)c1 -21.1%
C[C@@H]1CN([C@@H](C)CO)C(=O)c2cc(NC(=O)C3CC3)ccc2O[C@H]1CN(C)CC1CCCCC1 -30.5%
COc1ccc(S(=O)(=O)N[C@H]2C=C[C@H](CC(=O)N3CCC(Cc4ccccc4)CC3)O[C@@H]2CO)cc1 -22%

From PubChem BioAssay
